Test results: PubChem BioAssay AID1159580 (chemical genetic matrix, 2015)
Where “and” joins values, the source holds several entries; their conditions need not be identical. Equal entries are not always repeated. The whole screen tested about 5,500 compounds, of which about 2,000 (36%) were called active. Roughly 18% stayed inconclusive and do not appear here. Cut-off read from the data, not from the text of the source: active = normalized growth mostly below about 0.91 (no sharp cut-off); inconclusive = no clear call, values can overlap the other calls; inactive = mostly above about 0.92. The list shows a part of the results.

Test: chemical genetic growth profiling, strain panel (AID 1159580);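 note: tested at 20 µM; growth read once vehicle control cultures reached saturation at 30 °C; 1 = growth at the plate median or of vehicle wells; lower values mean less growth of the strain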
Conditions: S. cerevisiae deletion strains, growth OD

Measured: normalized growth

CC(=O)O[C@H]1CC[C@@]2(C)C(C[C@@H](OC(C)=O)[C@@]3(C)C4=CC(=O)O[C@@H](c5ccoc5)[C@]4(C)CCC23)C1(C)C (some centres undefined)
inactive: locus YAL021C, strain ccr4, stronger effect = lower value 1 | locus YAL026C, strain drs2, stronger effect = lower value 1.01 | locus YAL030W, strain snc1, stronger effect = lower value 0.999 | locus YBL061C, strain skt5, stronger effect = lower value 0.997 | locus YBR009C, strain hhf1, stronger effect = lower value 1.02 | locus YBR021W, strain FUR4, stronger effect = lower value 0.981 | locus YBR023C, strain chs3, stronger effect = lower value 0.996 | locus YBR171W, strain sec66, stronger effect = lower value 1 | locus YBR229C, strain ROT2, stronger effect = lower value 1.01 | locus YBR231C, strain swc5, stronger effect = lower value 1.01 | locus YBR279W, strain paf1, stronger effect = lower value 1 | locus YCL011C, strain gbp2, stronger effect = lower value 1.01 | locus YCL016C, strain dcc1, stronger effect = lower value 1.01 | locus YCL029C, strain bik1, stronger effect = lower value 0.989 | locus YCL061C, strain MRC1, stronger effect = lower value 0.994 | locus YCL069W, strain vba3, stronger effect = lower value 1.02 | locus YCR088W, strain abp1, stronger effect = lower value 1 | locus YDL005C, strain med2, stronger effect = lower value 1 | locus YDL035C, strain GPR1, stronger effect = lower value 1.02 | locus YDL040C, strain nat1, stronger effect = lower value 1 | locus YDL074C, strain BRE1, stronger effect = lower value 1 | locus YDL101C, strain DUN1, stronger effect = lower value 0.999 | locus YDL134C, strain PPH21, stronger effect = lower value 1 | locus YDL185W, strain tfp1, stronger effect = lower value 1 | locus YDL192W, strain arf1, stronger effect = lower value 0.988 | locus YDR001C, strain nth1, stronger effect = lower value 1 | locus YDR069C, strain doa4, stronger effect = lower value 1.02 | locus YDR101C, strain arx1, stronger effect = lower value 1.01 | locus YDR137W, strain rgp1, stronger effect = lower value 0.96 | locus YDR150W, strain NUM1, stronger effect = lower value 1.01 | locus YDR159W, strain sac3, stronger effect = lower value 1 | locus YDR162C, strain NBP2, stronger effect = lower value 0.992 | locus YDR195W, strain ref2 1.02 | locus YDR297W, strain sur2, stronger effect = lower value 1.02 | locus YDR318W, strain mcm21, stronger effect = lower value 0.998 | locus YDR334W, strain swr1, stronger effect = lower value 1.01 | locus YDR335W, strain msn5, stronger effect = lower value 0.997 | locus YDR388W, stronger effect = lower value 1 | locus YDR392W, strain spt3, stronger effect = lower value 0.974 | locus YDR502C, strain sam2, stronger effect = lower value 0.992 | locus YEL003W, strain gim4, stronger effect = lower value 1 | locus YEL037C, strain rad23, stronger effect = lower value 1 | locus YEL061C, strain CIN8 (second series), stronger effect = lower value 1.01 | locus YEL061C, strain CIN8, stronger effect = lower value 1.01 | locus YER015W, strain faa2, stronger effect = lower value 0.991 | locus YER016W, strain bim1, stronger effect = lower value 0.997 | locus YER110C, stronger effect = lower value 0.992 | locus YER111C, strain swi4, stronger effect = lower value 1.01 | locus YER155C, strain BEM2 (second series), stronger effect = lower value 0.992 | locus YER155C, strain BEM2, stronger effect = lower value 1.01 | locus YER167W, strain BCK2, stronger effect = lower value 1.01 | locus YFR010W, strain ubp6, stronger effect = lower value 1 | locus YGL078C, strain dbp3, stronger effect = lower value 0.992 | locus YGL086W, strain mad1, stronger effect = lower value 1.01 | locus YGL167C, strain pmr1, stronger effect = lower value 1.01 | locus YGL173C, strain kem1, stronger effect = lower value 1.01 | locus YGL227W, strain vid30, stronger effect = lower value 0.997 | locus YGL240W, strain doc1, stronger effect = lower value 1.02 | locus YGL248W, strain PDE1, stronger effect = lower value 1 | locus YGL253W, strain hxk2, stronger effect = lower value 1 | locus YGR078C, strain PAC10, stronger effect = lower value 0.988 | locus YGR135W, strain pre9, stronger effect = lower value 0.975 | locus YGR229C, strain SMI1, stronger effect = lower value 1 | locus YGR252W, strain gcn5, stronger effect = lower value 0.929 | locus YHR013C, strain ard1, stronger effect = lower value 0.978 | locus YHR027C, strain rpn1, stronger effect = lower value 1.01 | locus YHR030C, strain SLT2, stronger effect = lower value 0.955 | locus YHR079C, strain IRE1 (second series), stronger effect = lower value 0.993 | locus YHR079C, strain IRE1, stronger effect = lower value 0.98 | locus YHR094C, strain hxt1, stronger effect = lower value 0.998 | locus YHR129C, strain ARP1, stronger effect = lower value 1.01 | locus YHR142W, strain chs7, stronger effect = lower value 1 | locus YHR200W, strain rpn10, stronger effect = lower value 0.994 | locus YIL066C, strain RNR3, stronger effect = lower value 1.02 | locus YIL073C, strain SPO22, stronger effect = lower value 1.02 | locus YIL125W, strain kgd1, stronger effect = lower value 1.01 | locus YIR030C, strain dcg1, stronger effect = lower value 0.991 | locus YJL092W, strain hpr5, stronger effect = lower value 0.996 | locus YJL095W, strain BCK1 (second series), stronger effect = lower value 0.99 | locus YJL095W, strain BCK1, stronger effect = lower value 0.985 and 0.949 | locus YJL115W, strain asf1, stronger effect = lower value 0.993 | locus YJL129C, strain trk1, stronger effect = lower value 0.99 | locus YJL134W, strain LCB3, stronger effect = lower value 1.01 | locus YJL154C, strain vps35, stronger effect = lower value 0.994 | locus YJL164C, strain tpk1, stronger effect = lower value 1.01 | locus YJL166W, strain qcr8, stronger effect = lower value 1.02 | locus YJL168C, strain set2, stronger effect = lower value 0.986 | locus YJL187C, strain SWE1 (second series), stronger effect = lower value 0.997 | locus YJL187C, strain SWE1, stronger effect = lower value 1.01
